Most compounds without a hit are left out; they make up all but 2% or so of the library.
GC-A act: GC-A (human) enzyme activation. P16066. HEK293 GC-A cells, cGMP TR-FRET, EC30 ANP; 0% at EC30 ANP, 100% saturating ANP. activation, % at 10 µM. 370,000 compounds, 0.14% hits; in the data active means activation above about 40%
ADAM10 inh: inhibitors of human ADAM10; O14672; recombinant ADAM10, EDANS/DABCYL FRET peptide cleavage, 3 h; inhibition, % at 7 µM; 370,000 compounds, 0.62% hits; AID 720582;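 active means inhibition above a per-campaign cutoff equal to the mean of compounds falling between control-based bounds plus 3 SD, cut at about 20% in these data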
ADAM17 inh: inhibits human ADAM17. AID 720648. 370,000 compounds, 0.83% hits. recombinant ADAM17, EDANS/DABCYL FRET peptide cleavage. P78536. inhibition, % at 6.95 µM;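 active means inhibition above the mean of compounds lying between control limits plus 3 SD, set per campaign, cut at about 8.5% in these data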
NPR2 activator: GC-B (human) receptor activation | P20594 | HEK293-GC-B cells, CNP EC30, cGMP TR-FRET; 0% at EC30 CNP, 100% saturating CNP | activation, % at 10 µM | 370,000 compounds, 0.11% hits;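 active means activation at 10 µM reaching about 35% in either raw or pattern-adjusted values, limit read from the data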
FAS-TE inh: inhibitors of human fatty acid synthase thioesterase domain; inhibition, % at 15 µM; 360,000 compounds, 0.67% hits; P49327; recombinant FAS-TE, OMFH fluorogenic substrate, fluorescence endpoint;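 active means compounds whose normalised, plate-corrected inhibition of enzyme fluorescence in the single-dose primary screen is 50% or more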
FAS-TE inh conf: FAS thioesterase (human) inhibition, confirmation | shares compounds with FAS-TE inh | recombinant FAS-TE, OMFH fluorogenic substrate, fluorescence | inhibition, % at 15 µM | 2,300 compounds, 45% hits | AID 624325;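 active means compounds inhibiting the enzyme by at least 50% at 15 µM in any one of the replicates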
A number is an active result; n = inactive; x = not tested or not shown.

SMILES | GC-A act | ADAM10 inh | ADAM17 inh | NPR2 activator | FAS-TE inh | FAS-TE inh conf
CCOC(=O)N1CCN(C(=O)C[C@@H]2C(=O)N(CCc3ccc(Cl)cc3)/C3=C/CCCCC[C@@]32C(=O)OCC)CC1 | n | n | n | n | x | x
Cc1ccc(S(=O)(=O)N(C(=O)c2ccncc2)c2ccc3oc4c(c3c2)CCCC4)cc1[N+](=O)[O-] | n | n | n | n | 54 | n
O=S(=O)(c1ccc(-c2csc(Nc3ccc(F)cc3)n2)cc1)N1CCCC1 | n | n | n | n | 65 | 46
O=C(COC(=O)c1cc([N+](=O)[O-])ccc1N1CCOCC1)c1ccc(OC(F)F)cc1OC(F)F | n | n | n | n | n | x
CCN(CC)C(=O)CC[C@@H]1CC[C@]2(CCCN(C(=O)c3ccco3)C2)O1 | n | n | n | n | x | x
Cn1c(=NC(=O)c2ccc(S(=O)(=O)N3CCCc4ccccc43)cc2)sc2cc(S(C)(=O)=O)ccc21 | n | n | n | n | 83 | n
CN(C)c1cccc(/C=C2\CC3(OC(=O)c4ccc(Cl)cc4)CCCN2C3)c1 (centres undefined) | n | n | n | n | x | x
CC(=O)N1N=C(c2cccc([N+](=O)[O-])c2)OC1c1ccc(Cl)cc1Cl (centres undefined) | n | n | n | n | 53.3 | n
Cc1cccn2c(=O)c3cc(C#N)c(=NC(=O)c4cccs4)n(CCCOC(C)C)c3nc12 | n | n | n | n | 52 | n
CCc1cccc(Nc2cc(C)n(-c3cccc(CC)c3)c(=O)c2)c1 | n | n | n | n | x | x
Cc1cccc(C)c1OCC(=O)Nc1oc(-c2ccccc2)c(-c2ccccc2)c1C#N | n | n | n | n | n | x
O=C(CN1C(=O)NC2(CCCCCC2)C1=O)Nc1cccc(F)c1 | n | n | n | n | n | x
CN(c1ccc(NC(=O)CCc2cn(Cc3ccc(Br)cc3)c3ccccc23)cc1)c1ccccn1 | n | n | n | n | x | x
COC(=O)[C@H](C(C)C)N1Cc2nnn(CC3CCCCC3)c2-c2ccccc2S1(=O)=O | n | n | n | n | x | x
O=C(NCCc1cccc(F)c1)c1cc2ccccn2n1 | n | n | n | n | x | x
COc1cc(/C=C2\SC(=O)N(Cc3ccc(F)cc3)C2=O)cc([N+](=O)[O-])c1O | n | n | n | n | 68 | n
COc1ccc(C2CC(c3ccccc3)=NN2C(=O)c2ccc(F)cc2)cc1 (centres undefined) | n | n | n | n | n | x
COc1ccc(CNC(=O)/C(C#N)=C2\N=C(NC(=O)c3cccs3)c3ccccc32)cc1 | n | n | n | n | 51.3 | n
CCC[C@H]1OC(=O)[C@@H]2CCCN2C(=O)[C@H]([C@H](C)Cc2ccccc2)NC(=O)[C@@H]2CCCN2C(=O)[C@@H]2CCCN2C(=O)[C@H](C(C)C)OC(=O)[C@@H]2CCCN2C(=O)[C@H](C(C)C)NC(=O)C1(C)C | n | n | n | n | x | x
Cc1ccccc1NS(=O)(=O)c1ccc(OCC(=O)NCc2ccccn2)cc1 | n | n | n | n | n | x
O=C(Cn1cc([N+](=O)[O-])cn1)N1CCc2ccccc2C1 | n | n | n | n | 56 | 58
C[C@H]1[C@@H](OC(=O)NCc2cccc(Cl)c2)CC[C@@]23CCCN2C(=O)CCC[C@@H]13 | n | n | n | n | x | x
Cc1nc(N2CCOCC2)nc(Oc2ccccc2)c1[N+](=O)[O-] | n | n | n | n | 52 | n
CC(=O)N1N=C(c2cccc([N+](=O)[O-])c2)OC1c1ccc(Br)cc1 (centres undefined) | n | n | n | n | 50.8 | n
COc1cc2c(C)nc3onc(-c4ccccc4)c3c2cc1OC | n | n | n | n | 70 | 45
SMILES | GC-A act | ADAM10 inh | ADAM17 inh | NPR2 activator | FAS-TE inh | FAS-TE inh conf
Cc1cccc(NCCC(=O)c2ccc(Br)cc2)c1 | n | n | n | n | n | x
O=C(OCC(=O)N1CCc2ccccc2C1)c1cccc([N+](=O)[O-])c1 | n | n | n | n | 56 | 67
O=[N+]([O-])c1ccc(CSc2ccc(S(=O)(=O)N3CCCC3)cn2)cc1 | x | x | x | x | 58.5 | 53.7
O=C(COC(=O)c1cc([N+](=O)[O-])ccc1N1CCOCC1)c1ccc(Br)cc1 | n | n | n | n | 63 | n
Cn1c(-c2cccc([N+](=O)[O-])c2)cnc1NCc1cccc([N+](=O)[O-])c1 | n | n | n | n | 55 | n
O=C(COC(=O)c1cc([N+](=O)[O-])ccc1N1CCOCC1)Nc1c(Cl)cccc1C(F)(F)F | n | n | n | n | 65 | 62
COc1cc(/C=N/O)cc(Br)c1OC | n | n | n | n | n | x
Cc1ccccc1C1=C/C(=C(\SS/C(C(=O)c2ccc(OCC(=O)O)c(Cl)c2Cl)=C2\C=C(c3ccccc3C)SS2)C(=O)c2ccc(OCC(=O)O)c(Cl)c2Cl)SS1 | n | n | n | n | 83 | 88
O=C(Oc1ccc(N(Cc2cccs2)C2=NS(=O)(=O)c3ccccc32)cc1)c1ccccc1 | n | n | n | n | 60 | n
COC(=O)C[C@@H]1CC[C@@H]2[C@H](COc3ccc(NC(=O)c4cccc(OC)c4)cc3C(=O)N2C)O1 | n | n | n | n | x | x
COc1ccc2c(c1)OC[C@H]1[C@H]2N2C(=O)c3cc(F)ccc3NC(=O)[C@@]2(C)[C@H]1c1ccccc1 | n | n | n | n | 74 | n
Cc1cc(C)nc(N/N=C/c2ccccc2Cl)n1 | n | n | n | n | n | x
CCN(Cc1ccccc1)C(=O)c1c[nH]c2ccc(S(=O)(=O)N(C)CCC#N)cc2c1=O | n | n | n | n | 59 | 67
COc1ccc(CC(=O)NC(=S)Nc2ccc(S(N)(=O)=O)cc2)cc1 | n | n | n | n | n | x
NC(=O)CC(NC(=O)c1ccc(Br)cc1)c1ccc(N2CCN(c3ccccc3)CC2)c([N+](=O)[O-])c1 (centres undefined) | n | n | n | n | n | x
COc1cc(NC(=O)CCCl)cc(-n2cnnn2)c1 | n | n | n | n | n | x
O=C(NCc1ccc(C(F)(F)F)cc1)C1CC(c2c(Cl)cccc2Cl)=NO1 (centres undefined) | n | n | n | n | 55 | 55
Cc1csc(NC(=O)CCNC(=O)c2ccc([N+](=O)[O-])cc2)n1 | n | n | n | n | 68 | 71
CCOC(=O)[C@H]1[C@H]2COc3cc(OC)ccc3[C@@H]2N2C(=O)c3cc(F)ccc3NC(=O)[C@@]12C | n | n | n | n | n | x
COC(=O)C1CN(C2CCCC2)CCS(=O)(=O)N1Cc1ccc(C)cc1 (centres undefined) | n | n | n | n | x | x
S=C(c1ccc(-c2ccc(Cl)cc2Cl)o1)N1CCCC1 | n | n | n | n | n | x
CCCC[C@H]1C2CC(OC(=O)Nc3ccccc3OC)C(C2)[C@H]2CCCCN21 (some centres undefined) | n | n | n | n | x | x

Source: PubChem BioAssay (several laboratories)
